Screening data: PubChem BioAssay, National Center for Advancing Translational Sciences (NCATS)
EPAC2 antag: qHTS for Antagonist of cAMP-regulated guanine nucleotide exchange factor 2 (EPAC2): primary screen. EPAC2 GEF exchange of Rap1B-BODIPY-GDP, fluorescence. Potency, µM (highest dose often 114 µM), inactives show top-dose activity, negative = inhibition, actives largely listed as inhibitors. actives 0.18% (n = 360,000). AID 720708, 2013; further: on the % scale 0 is the no-effect control and ±100 the full control effect; nearly all actives have a fitted effect of over 45% in size
EPAC1 ag: qHTS for Agonist of cAMP-regulated guanine nucleotide exchange factor 3 (EPAC1): primary screen; EPAC1 agonist qHTS, biochemical assay; response scale: 100% = response to 6.5 mM cAMP; AID 720707, 2013; actives 0.073% (n = 360,000); Potency, µM (series often up to 154 µM), without a hit: top-dose activation, hits mostly activators; Rap guanine nucleotide exchange factor 3 (Homo sapiens), O95398; further: nearly all actives have a fitted effect of over 60% in size
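EPAC1 100 nM, Rap1B–BODIPY-GDP 250 nM, unlabeled GDP 50 uM; compound titration; 5 min RT; kinetic read ex480/em540 at 5-min intervals ×30 min; data normalized to 6.5 mM cAMP agonist control.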
EPAC1 antagonist: qHTS for Antagonist of cAMP-regulated guanine nucleotide exchange factor 3 (EPAC1): primary screen; Potency, µM (top dose mostly 115 µM), inactives show at the highest dose activity change, negative = inhibition, usual class: inhibitors; actives 0.14% (n = 360,000); AID 720709, 2013; Rap guanine nucleotide exchange factor 3 (Homo sapiens), O95398; EPAC1 GEF assay, Rap1b-BODIPY-GDP exchange fluorescence;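 further: plate controls were vehicle for no effect and positive control for full effect; nearly all actives have a fitted effect of over 50% in size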
USP1 inh: Inhibitors of USP1/UAF1: Primary Screen. Ubiquitin carboxyl-terminal hydrolase 1 (Homo sapiens), O94782. recombinant USP1/UAF1, Ub-Rhodamine cleavage fluorescence. Potency, µM (doses to about 57.1 µM), without a hit: at the top dose activity change, negative = inhibition, usual class: inhibitors. actives 0.23% (n = 390,000). AID 743255, 2014; further: on the % scale 0 is the no-effect control and ±100 the full control effect; nearly all actives have a fitted effect of over 60% in size
Target sequence (O94782 whole entry, looked up): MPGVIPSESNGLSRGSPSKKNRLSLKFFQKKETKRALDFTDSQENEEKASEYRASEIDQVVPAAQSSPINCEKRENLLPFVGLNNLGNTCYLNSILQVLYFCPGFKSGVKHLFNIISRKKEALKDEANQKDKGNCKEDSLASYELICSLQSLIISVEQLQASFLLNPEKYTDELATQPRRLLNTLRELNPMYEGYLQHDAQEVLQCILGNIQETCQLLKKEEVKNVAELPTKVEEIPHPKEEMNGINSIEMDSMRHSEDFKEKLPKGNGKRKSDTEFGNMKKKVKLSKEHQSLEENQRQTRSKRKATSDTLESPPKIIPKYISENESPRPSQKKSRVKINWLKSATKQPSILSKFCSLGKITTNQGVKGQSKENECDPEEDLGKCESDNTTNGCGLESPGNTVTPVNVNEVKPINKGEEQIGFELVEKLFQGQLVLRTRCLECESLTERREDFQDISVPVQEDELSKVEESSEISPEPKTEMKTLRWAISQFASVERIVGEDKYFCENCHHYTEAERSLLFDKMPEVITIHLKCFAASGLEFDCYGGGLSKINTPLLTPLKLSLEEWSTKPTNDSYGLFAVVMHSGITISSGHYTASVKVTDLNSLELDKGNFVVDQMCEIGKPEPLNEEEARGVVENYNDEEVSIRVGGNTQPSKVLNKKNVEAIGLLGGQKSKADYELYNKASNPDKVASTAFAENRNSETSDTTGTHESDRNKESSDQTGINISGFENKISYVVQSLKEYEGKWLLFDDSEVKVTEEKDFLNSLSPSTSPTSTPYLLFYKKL
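USP1/UAF1 complex (1 nM) preincubated 15 min at room temperature with compound, then Ub-Rho substrate (150 nM final) added. Kinetic fluorescence at 480/540 nm over 6 reads at 60 s intervals; 50 mM HEPES pH 7.8, 0.5 mM EDTA, 0.1 mg/ml BSA, 1 mM TCEP, 0.01% Tween-20.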
EPAC2 ag: qHTS for Agonist of cAMP-regulated guanine nucleotide exchange factor 4 (EPAC2): primary screen | Potency, µM (top dose mostly 154 µM), for the others: at the top dose activation, actives largely listed as activators | Rap guanine nucleotide exchange factor 4 (Homo sapiens), Q8WZA2 | actives 0.079% (n = 360,000) | AID 720711, 2013 | EPAC2 activation, biochemical qHTS; response scale: 100% = 6.5 mM cAMP response; further: nearly all actives have a fitted effect of over 50% in size
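In this primary screen, activation is scored as increased exchange of BODIPY-GDP from Rap1B by 100 nM EPAC2, with 50 uM GDP as competitor. Signal is normalized to the 6.5 mM cAMP agonist control.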
Numbers without * were called inactive; i = inactive; u = inconclusive; x = no result shown; + = active, no number. Most compounds without a hit are left out; they make up all but 0.49% or so of the library. The call rests on the fitted dose curve; in most records, active means well fitted curve in the direction sought with a large enough effect; inconclusive means small, poorly fitted or top-dose-only effect, or another doubt; inactive means no such curve, though single readings can be large; an effect the other way counts as inactive or inconclusive. Potency means the concentration at half of the fitted maximal effect.

SMILES	EPAC2 antag	EPAC1 ag	EPAC1 antagonist	USP1 inh	EPAC2 ag
CCCc1[nH]c2ccc(C#N)cc2c1CCC	28µM*	-23%	-27%	-28%	-1%
Cc1cc(C(=O)c2ccccc2)cc(C)c1O	13%	-2%	-1%	-17%	-1%
CCOC(=O)Nc1cc2c(c(N)n1)N=C(c1ccccc1)CN2	12%	10%	89µM*	u	2%
Cc1ccc(-c2noc(-c3ccc(N4CCOCC4)c([N+](=O)[O-])c3)n2)cc1	x	x	x	-1%	x
O=C1NC(=O)C2(N1)c1ccccc1-c1ccccc12	8%	-2%	-13%	-21%	1%
O=C(Cc1c(Cl)cccc1Cl)Nc1ccc(S(=O)(=O)Nc2ncccn2)cc1	10µM*	10%	8%	u	4%
CCN(CC)CC#CC(OC)(c1ccccc1)c1ccccc1	40µM*	2%	-15%	-15%	6%
Cc1cccc(NC(=O)CSc2nc3ccccc3nc2N2CCCCC2)c1C	x	x	x	-12%	x
Cc1ccc2c(CC(=O)Nc3c(C(=O)Nc4cccc(Cl)c4)oc4ccccc34)coc2c1C	x	x	x	-11%	x
Cc1c2ccccc2nc2c(F)c(NCCO)c(F)c(F)c12	-4%	8%	28µM*	u	-6%
CCc1ccc(S(=O)(=O)c2nnn3c2nc(N(CC)Cc2ccccc2)c2cc(Cl)ccc23)cc1	x	x	x	-8%	x
O=C(NCc1cccc(F)c1)c1cccc2c1C(=O)c1ccc(N3CCOCC3)cc1S2(=O)=O	-1%	7%	-12%	-28%	89µM*
Cc1cc(NC(=O)Nc2nnc(N(C)Cc3ccccc3)s2)ccc1Br	x	x	x	32µM*	x
Cc1cc(C)n(CCOc2ccc(Br)cc2)n1	35µM*	9%	12%	-23%	4%
Oc1ccc(/C=N/N=C/c2ccc(O)c(O)c2)cc1O	8%	9%	u	-17%	3%
CC(C)CC(=NNC(=O)c1ccncc1)c1cc(Cl)ccc1O	2%	100µM*	-1%	28µM*	u
CCOc1ccccc1NC1c2ccccc2C(=O)N1Cc1ccco1 (configuration not stated)	16µM*	4%	3%	-26%	12%
C=CCOc1ccc(C=NNc2ccc(S(=O)(=O)Nc3ccccc3C(=O)O)cc2[N+](=O)[O-])cc1OC	u	-6%	50µM*	u	1%
CC1CCc2[nH]c3ccc(C(=O)N4CCCC(C(F)(F)F)C4)cc3c2C1 (configuration not stated)	-29%	112µM*	u	-12%	-14%
Cc1ccc(N2C(=O)c3cccc4c([N+](=O)[O-])ccc(c34)C2=O)c2cccnc12	11%	-1%	-27%	-6%	2%
CCCCn1c(NC(C)=O)c(C#N)c2nc3ccccc3nc21	-4%	6%	1%	-22%	9%
CCOC(=O)c1c(-c2ccccc2)csc1NC(=O)C(C)NCc1ccco1 (configuration not stated)	45µM*	16%	u	-11%	1%
CCc1ccc(-n2c(=O)c3sc4ccccc4c3n(CC(=O)N(CC)Cc3ccccc3)c2=O)cc1	x	x	x	-17%	x
CCc1ccc(S(=O)(=O)/N=C2\C=C(Nc3ccc(O)cc3)C(=O)c3ccccc32)cc1	-24%	-3%	u	10µM*	11%
Cc1ccc(S(=O)(=O)/N=C2/NC(=O)/C(=C\c3cc(Br)cc(Br)c3O)S2)cc1	79µM*	-2%	u	u	0%
SMILES	EPAC2 antag	EPAC1 ag	EPAC1 antagonist	USP1 inh	EPAC2 ag
CN1C2CCC1/C(=C\c1ccc(F)cc1)C(=O)/C2=C/c1ccc(F)cc1	2%	5%	1%	-4%	-3%
Cc1ccc(NC(=O)/C(=C/C=C/c2ccccc2)NC(=O)c2ccccc2)cc1	-6%	-2%	4%	-14%	-15%
Oc1ccc(Br)cc1C=Nc1cccn2cc(-c3ccccc3)nc12	79µM*	2%	0%	-2%	-17%
CCOC(=O)/C(=C/c1ccc(N2CCC(c3ccccc3)=N2)cc1)C(C)=O	202%	u	-7%	4.5µM*	100µM*
CCC(=O)N1CCc2cc(OC)c(OC)cc2C1COc1ccccc1OC (configuration not stated)	45µM*	10%	16%	2%	-1%
O=C(O)c1ccc(C[n+]2c(-c3ccccc3)csc2Nc2ccccc2)cc1	-4%	-8%	4%	-15%	-10%
Cc1ccc(NC(=O)c2oc3ccccc3c2NC(=O)C23CC4CC(CC(C4)C2)C3)cc1	x	x	x	-17%	x
Cc1ccc(NC(=O)c2cccc(NC(=O)/C=C/c3ccco3)c2)cc1C	-2%	1%	u	-26%	-3%
Cc1ccc2nc(SCC(=O)N3N=C(c4cccs4)CC3c3ccc(F)cc3)nc(=O)n2c1 (configuration not stated)	-11%	1%	-4%	2%	7%
COc1ccc2c(c1)c(=O)c(C(=O)c1ccccc1)cn2CC(=O)Nc1ccc2c(c1)OCO2	x	x	x	-14%	x
COc1ccc(/C(O)=C/C(=O)C(=O)NNC(=O)c2ccccc2)cc1	8%	2%	0%	-21%	2%
COc1cc2ccccc2cc1C(=O)N1CCCC1	2%	17%	1%	-11%	5%
Cc1[nH]c(=O)nc(SCc2cccc(Cl)c2)c1C#N	-1%	-1%	u	-16%	-4%
CN(N=Nc1ccc([N+](=O)[O-])cc1)c1ccccc1	347%	-793%	79µM*	u	100µM*
Cc1cc(=O)n(CC(=O)Nc2ccc([N+](=O)[O-])cc2)c(-n2nc(C)cc2C)n1	x	x	x	-15%	x
Cc1cc(O)c(C(=O)/C=C/c2cccc([N+](=O)[O-])c2)c(=O)o1	-4%	-6%	56µM*	-14%	6%
CS(=O)(=O)N1CCC(N2CCN(Cc3ccccc3)C(=O)C2=O)CC1	x	x	x	-21%	x
CCN(CC)c1ccc(/C=C(/C#N)C(=O)NCc2ccccc2)o1	14%	5%	3%	32µM*	26%
C#CCOc1c(Br)cc(C2C(C(=O)OC)=C(C)NC3=C2C(=O)c2ccccc23)cc1OCC (configuration not stated)	x	x	x	-19%	x
CCOC(=O)c1ccc(NS(=O)(=O)c2cn(C)c(C)n2)cc1	x	x	x	-10%	x
COc1cccc(/C=C(\C#N)C(=O)Nc2ccc(NC(C)=O)cc2)c1OC	x	x	x	-15%	x
